Measurements published in PubChem BioAssay (NCATS).
Results filed as inconclusive are left out. Active and inactive are the calls of the source. Calls follow the shape of the dose curve; as a rule, active = well fitted inhibition curve with a large enough effect; inconclusive = small, poorly fitted or top-dose-only effect; inactive = flat fitted curve, though single readings scatter.

Legend:
Assay in all cases: qHTS profiling for inhibitors of Plasmodium falciparum proliferation (AID 504749); also: nearly all actives have a fitted effect of over 60% in size
Conditions in all cases: P. falciparum in erythrocytes, SYBR Green DNA, 72 h; series mostly up to 28.7 µM
GB4 = system: GB4
In short: (§1)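 Each compound contacts P. falciparum-infected red blood cells for 72 h at 37 C; lysis buffer (Tris, EDTA, saponin, Triton X, SYBR Green I) is added and fluorescence measured next morning; values normalized to controls.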

ICS = system: ICS
In short: as §1

JCK = system: JCK
In short: as §1

PAD = system: PAD
In short: as §1

DIV17 = system: DIV17
In short: as §1

DIV30 = system: DIV30
In short: as §1

ECU = system: ECU
In short: as §1

FAB9 = system: FAB9
In short: as §1

HB3 = system: HB3
In short: as §1

N140 = system: N140
In short: as §1

P93_24 = system: P93_24
In short: as §1

P94_40 = system: P94_40
In short: as §1

PC15 = system: PC15
In short: as §1

PC26 = system: PC26
In short: as §1

PC49 = system: PC49
In short: as §1

SC27B = system: SC27B
In short: as §1

TAB109 = system: TAB109
In short: as §1

TAB113 = system: TAB113
In short: as §1

TAB165 = system: TAB165
In short: as §1

Dd2 = system: Dd2
In short: as §1

Measured: Potency
Potency is read from the fitted curve at half-maximal effect.

N=C(N)c1ccc2cc(OC(=O)c3ccc(N=C(N)N)cc3)ccc2c1
active: GB4 5.36 µM | ICS 7.08 µM
inactive: JCK | PAD

CN(C)C(=O)COC(=O)Cc1ccc(OC(=O)c2ccc(N=C(N)N)cc2)cc1
not listed: Dd2
inactive: all other assays above

CCc1nc(N)nc(N)c1-c1ccc(Cl)cc1
active: ECU 0.0501 µM | FAB9 0.0501 µM | GB4 0.019 µM | HB3 11.2 µM | TAB165 0.178 µM
not listed: ICS | DIV17 | DIV30 | PC26
inactive: all other assays above

CN1CCC(=C2c3ccccc3CCc3sccc32)CC1
inactive: ECU | FAB9
active: DIV17 4.26 µM | Dd2 5.01 µM | GB4 6.01 µM | ICS 8.91 µM | PC49 8.91 µM | TAB165 4.47 µM

O=C(O)c1cn(-c2ccc(F)cc2)c2cc(N3CCNCC3)c(F)cc2c1=O
not listed: GB4 | ICS | P93_24 | P94_40 | TAB109 | TAB165 | Dd2
inactive: all other assays above

CC1=C(C)C(=O)C(C(CCCCCC(=O)O)c2ccccc2)=C(C)C1=O (stereo not given)
not listed: GB4 | DIV17 | DIV30 | N140 | PC26 | SC27B | TAB165
inactive: all other assays above

CCCCCCCCOc1ccccc1C(=O)Nc1ccc(C(=O)OCC[N+](C)(CC)CC)cc1
active: ECU 10 µM | GB4 12 µM | ICS 8.91 µM | P93_24 12.6 µM | TAB109 7.94 µM | TAB113 10 µM | TAB165 6.31 µM
inactive: FAB9

Cc1cc(C2CCCCC2)n(O)c(=O)c1
active: FAB9 3.55 µM | GB4 6.42 µM | ICS 3.55 µM | P93_24 3.16 µM | PC15 3.16 µM | TAB165 3.16 µM
inactive: Dd2 | PC49

NNc1nncc2ccccc12
inactive: PC49
active: DIV17 5.1 µM | Dd2 3.98 µM | HB3 3.98 µM | ICS 1.41 µM | P93_24 3.98 µM | P94_40 3.55 µM

Cc1cc(=O)c2c(O)c3c(O)cc(=O)c4c3c3c(cc(O)c1c23)C(C)(C)C=4O
inactive: FAB9
active: DIV17 2.69 µM | Dd2 1.26 µM | ECU 2 µM | GB4 2.13 µM | HB3 2 µM | ICS 0.355 µM | N140 1 µM | P93_24 2.24 µM | P94_40 2 µM | PAD 2.51 µM | PC15 3.98 µM | PC49 7.94 µM | SC27B 1.58 µM | TAB109 2.24 µM | TAB113 1.58 µM | TAB165 1.78 µM

CCCCN(CCCC)CCC(O)c1cc2c(Cl)cc(Cl)cc2c2cc(C(F)(F)F)ccc12 (stereo not given)
active: DIV30 0.0102 µM | Dd2 0.0028 µM | ECU 0.0079 µM | FAB9 0.0112 µM | HB3 0.0063 µM | ICS 0.0006 µM | JCK 10 µM | N140 0.0032 µM | P93_24 0.0056 µM | P94_40 0.0032 µM | PAD 0.0045 µM | PC15 0.0089 µM | PC26 0.0102 µM | SC27B 0.0126 µM | TAB109 0.0071 µM | TAB113 0.0079 µM | TAB165 0.0079 µM

COC1=C(OC)C(=O)C(CCCCCCCCCCO)=C(C)C1=O
not listed: GB4 | DIV17 | P94_40 | TAB113 | TAB165
inactive: all other assays above

O=C1CCc2ccc(OCCCCN3CCN(c4cccc(Cl)c4Cl)CC3)cc2N1
inactive: DIV17 | DIV30 | FAB9 | GB4 | JCK | PC26 | PC49
active: ICS 11.2 µM | P93_24 10 µM

CC[C@]1(O)C[C@H]2CN(CCc3c([nH]c4ccccc34)[C@@](C(=O)OC)(c3cc4c(cc3OC)N(C=O)[C@H]3[C@@](O)(C(=O)OC)[C@H](OC(C)=O)[C@]5(CC)C=CCN6CC[C@]43[C@@H]65)C2)C1
active: DIV30 3.38 µM | Dd2 0.199 µM | HB3 0.447 µM | ICS 0.1 µM | N140 3.55 µM | P94_40 3.16 µM | SC27B 1.58 µM | TAB109 2 µM | TAB113 2.51 µM
inactive: PC15 | PC49

Cc1cc(=O)oc2cc(O)ccc12
inactive: DIV17 | DIV30 | FAB9 | GB4 | P93_24 | P94_40 | PAD
active: JCK 2 µM | PC15 1.12 µM | TAB113 1 µM

CN(c1nccc(=O)[nH]1)C1CCN(c2nc3ccccc3n2Cc2ccc(F)cc2)CC1
active: ICS 10 µM
inactive: FAB9 | HB3 | JCK | P93_24 | PAD | PC49 | SC27B | TAB113 | TAB165

C=C(c1ccc(C(=O)O)cc1)c1cc2c(cc1C)C(C)(C)CCC2(C)C
active: ICS 8.91 µM
not listed: HB3 | Dd2
inactive: all other assays above

O=C(O)CCNC(=O)c1ccc(N=Nc2ccc(O)c(C(=O)O)c2)cc1
not listed: HB3 | Dd2
inactive: all other assays above

COc1cc(OC)c(C(=O)CCCN2CCCC2)c(OC)c1
not listed: DIV17
inactive: all other assays above
